Shown are actives, neighbours in structure and some others; about 2.3% of the full set was active somewhere.
ELG1 repair inh = qHTS screen for small molecules that inhibit ELG1-dependent DNA repair in human embryonic kidney (HEK293T) cells expressing luciferase-tagged ELG1 | HEK293T ELG1-luciferase reporter, luminescence, 16 h; DNA damage induced by 5-fluorouridine | 2.3% of 330,000 active | AID 504467, 2011 | Potency, µM (series often up to 46.1 µM), for inactives: top-dose activity change, negative = inhibition, actives largely listed as inhibitors; further: potency means the concentration at half of the fitted maximal effect; on the % scale 0 is the no-effect control and ±100 the full control effect; nearly all actives have a fitted effect of over 55% in size
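Overnight (16 hr) co-exposure of 2,000 cells/well to 5-fluorouridine and compound at 37 °C preceded detection. Luciferase was quantified via ONE-Glo luminescence; loss of signal denotes inhibition.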
FUS suppressor = qHTS for Suppressors of FUS Proteinopathy: Primary screen using FUS-linked yeast assay. S. cerevisiae FUS-expressing, growth rescue, OD600, 24 h. AID 1347120, 2019. Potency, µM (doses to about 76.6 µM), hits mostly activators. 0.24% of 390,000 active;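 further: potency means the concentration at half of the fitted maximal effect; plate controls were DMSO vehicle for no effect and reference control for full effect; nearly all actives have a fitted effect of over 55% in size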
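FUS-expressing yeast, raffinose-pregrown, induced in 2% galactose minimal medium at OD 0.005; compounds in a dilution series, 24hr at 30C. Growth restoration read as absorbance at 600 nm. CP55940 positive control, DMSO negative.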
TRPV1 agonist = HTS Assay for Compounds that Act as Agonists of the Vanilloid Receptor 1. TRPV1-expressing cells, Fluo-8 calcium influx, agonist mode. Transient receptor potential cation channel subfamily V member 1 (Homo sapiens), Q8NER1. 0.19% of 320,000 active. activation, % at 8.33 µM; in the data active means activation above about 80%; inconclusive means between about 30% and that limit; further: 0% is about no effect
Target sequence (Q8NER1 whole entry, looked up): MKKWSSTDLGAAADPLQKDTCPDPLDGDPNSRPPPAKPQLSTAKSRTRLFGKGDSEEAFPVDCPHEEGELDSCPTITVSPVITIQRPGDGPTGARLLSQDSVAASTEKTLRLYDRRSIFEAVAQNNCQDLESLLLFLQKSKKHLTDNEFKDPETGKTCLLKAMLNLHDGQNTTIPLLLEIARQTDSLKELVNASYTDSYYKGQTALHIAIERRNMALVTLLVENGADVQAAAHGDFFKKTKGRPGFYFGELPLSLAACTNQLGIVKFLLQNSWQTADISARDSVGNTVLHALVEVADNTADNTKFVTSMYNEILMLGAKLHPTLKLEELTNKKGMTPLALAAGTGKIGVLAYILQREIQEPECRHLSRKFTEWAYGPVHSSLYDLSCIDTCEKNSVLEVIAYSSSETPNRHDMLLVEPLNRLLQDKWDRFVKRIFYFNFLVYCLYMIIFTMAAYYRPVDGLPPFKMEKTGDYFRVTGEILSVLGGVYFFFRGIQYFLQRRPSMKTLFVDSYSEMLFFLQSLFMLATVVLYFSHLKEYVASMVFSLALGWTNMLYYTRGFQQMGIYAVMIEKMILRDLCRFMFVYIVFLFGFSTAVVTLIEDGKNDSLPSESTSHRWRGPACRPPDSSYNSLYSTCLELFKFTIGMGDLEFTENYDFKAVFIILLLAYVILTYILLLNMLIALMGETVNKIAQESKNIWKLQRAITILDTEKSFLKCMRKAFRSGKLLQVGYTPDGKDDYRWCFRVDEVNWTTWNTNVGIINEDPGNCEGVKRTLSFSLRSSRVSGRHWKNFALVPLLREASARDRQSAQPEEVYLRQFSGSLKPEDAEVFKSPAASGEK
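Fluo-8 calcium influx in TRPV1-expressing cells, kinetic read (ex 480/em 520 nm). Compound added and read 3 min for agonist activity, followed by capsaicin at EC20 final and 2 min further read for enhancement.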
Giardia killer = Small Molecules that selectively kill Giardia lamblia: qHTS | Giardia lamblia trophozoite viability | activity change, % at 7.66 µM, hits read low | 0.15% of 340,000 active; in the data active means activity change below about -80%; inconclusive means between about -30% and that limit;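 further: parasites exposed to compound for two days anaerobically before the ATP read; on the % scale 0 is the no-effect control and ±100 the full control effect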
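Viability, read as ATP luminescence: trophozoites at 100 cells/well, compound added, 48 hrs anaerobic at 37 deg C, then 15-30 min room-temperature development before reading.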
TRPV1 potentiator = HTS Assay for Compounds that Act as Potentiators of the Vanilloid Receptor 1 | TRPV1-expressing cells, Fluo-8 calcium influx, capsaicin EC20 potentiation | 0.02% of 320,000 active | Transient receptor potential cation channel subfamily V member 1 (Homo sapiens), Q8NER1 | potentiation, % at 8.33 µM; in the data active means potentiation above about 80%; inconclusive means between about 30% and that limit; further: 0% is about no effect
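TRPV1-expressing cells were cultured overnight at 35.5C and loaded with Fluo-8 calcium dye for 40 to 90 min at room temperature. After a 10 s baseline, compound was added and calcium influx was read kinetically for 3 min (ex 480/em 520 nm).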
The depositor's hits bear a star; i = inactive; ? = inconclusive; . = no result shown. Unless noted, the call rests on the fitted dose curve; in most records, active means well fitted curve in the direction sought with a large enough effect; inconclusive means small, poorly fitted or top-dose-only effect, or another doubt; inactive means no such curve, though single readings can be large; an effect the other way counts as inactive or inconclusive.

SMILES	ELG1 repair inh	FUS suppressor	TRPV1 agonist	Giardia killer	TRPV1 potentiator
CCN1/C(=C/C=C/c2sc3ccccc3[n+]2CC)Sc2ccccc21	?	i	-4	-26	11
Cc1ccc(Cn2nnnc2CN2CCC(c3nc4ccc(Cl)cc4[nH]3)CC2)cc1	23µM*	.	-2	20	7
COc1ccccc1NC(=O)c1cc2c(CO)cnc(C)c2oc1=Nc1cc(OC)c(OC)c(OC)c1	1%	i	-3	1	-2
CCOC(=O)[C@H]1[C@H]2COc3ccc(OC)cc3[C@@H]2N2C(=O)c3cc(C)ccc3NC(=O)[C@@]12C	-8%	i	99*	30	12
CCS(=O)(=O)N1Cc2ccccc2CC1C(=O)Nc1cccc(OC)c1 (configuration not stated)	2.3µM*	i	-7	0	23
CC(C)CN(CCCNC(=O)c1cc(-c2ccc(Br)s2)nc2ccccc12)CC(C)C	.	i	.	.	.
CN(C)S(=O)(=O)c1ccc(N2CCCC2)c(C(=O)N2CCN(S(=O)(=O)c3ccc(F)c(F)c3)CC2)c1	.	28µM*	.	4	.
COc1ccc(CCNC(=O)C(=O)NCC(c2cccs2)S(=O)(=O)c2ccccc2)cc1 (configuration not stated)	.	i	.	.	.
CCOCCCNc1ncnc2c1cnn2-c1ccc(C)c(C)c1	.	i	.	.	.
O=C(CSc1nncn2c1cc1sccc12)Nc1ccccc1C(F)(F)F	.	i	.	.	.
Cc1cc(NC(=O)COc2ccccc2)cc(-c2nc3ccccc3o2)c1O	.	i	.	.	.
COC(=O)c1ccc(Nc2nc(-c3ccc(C)cc3)nc3ccccc23)cc1	.	i	.	.	.
COc1ccc(S(N)(=O)=O)cc1C(=O)OCC(=O)N1c2ccccc2NC(=O)C1(C)C	-5%	i	.	9	.
CC(C)(C)NC(=O)Cn1cc(S(=O)(=O)Cc2ccccc2Cl)c2ccccc21	.	i	.	.	.
COc1ccc(OCCn2c(C)nc3cc(C)c(C)cc32)cc1	.	i	.	.	.
COc1ccc(Cl)cc1NC(=O)CN(C)C(=O)c1n[nH]c2ccccc12	8.2µM*	i	-8	-14	27
COc1cccc(/C=N/Nc2nc3ccccc3[nH]2)c1O	4.1µM*	i	16	1	-13
COc1cc(COCC(O)CN2CCN(CCN3C(=O)c4cccc5cccc(c45)C3=O)CC2)cc(OC)c1OC (configuration not stated)	12µM*	?	11	9	-5
CC(C)(C)n1nnnc1CN1CCN(C(c2ccccc2)c2ccccc2)CC1	18µM*	i	-1	5	-2
N#Cc1ccc(C(=O)Nc2ccc(Cl)c(-c3nc4cc(Cl)ccc4o3)c2)c(F)c1	.	i	.	.	.
COc1cc2nc(NCc3ccc(C)cc3)n3nc(-c4ccccc4)nc3c2cc1OC	.	i	.	.	.
C=CCOC(=O)C(C#N)c1nc2ccccc2nc1N1CCN(c2ccccc2OC)CC1 (configuration not stated)	13µM*	i	?	2	-8
C[C@@H](c1ccccc1)N1C[C@@H](COCc2ccccc2)Oc2cc(N3CCC[C@H]3C(N)=O)ccc2S1(=O)=O	.	22µM*	.	.	.
CC(=O)c1cccc(NC(=O)/C=C/c2ccc([N+](=O)[O-])s2)c1	?	i	84*	2	-18
O=C(NCC(c1ccc(F)cc1)N1CCOCC1)c1ccc([N+](=O)[O-])o1 (configuration not stated)	?	.	.	-101*	.
SMILES	ELG1 repair inh	FUS suppressor	TRPV1 agonist	Giardia killer	TRPV1 potentiator
CCOc1cc(/C=C/c2ccc3cccc([N+](=O)[O-])c3n2)cc(Cl)c1O	8.2µM*	.	10	-14	5
COc1cccc(NC(=O)C(=O)NCC(c2cccnc2)N2CCN(c3ccccc3)CC2)c1 (configuration not stated)	.	i	.	.	.
COc1ccc(/C=N\NC(=O)c2cccc([N+](=O)[O-])c2)cc1Cn1cc([N+](=O)[O-])cn1	15µM*	.	1	.	-10
O=C(CCCCCNc1nc(=S)[nH]c2ccccc12)NCCc1c[nH]c2ccccc12	18µM*	.	-1	7	15
COc1cc(NC(=O)c2cccs2)c(OC)cc1NC(=O)CCC(=O)Nc1ccc2ncccc2c1	15µM*	?	-1	-14	3
Cc1cc(NC(=O)CSc2nc3c([nH]c4ccccc43)c(=O)n2-c2ccccc2F)no1	21µM*	i	15	-7	-8
Cc1cc2[nH]c(=O)c(=O)[nH]c2cc1S(=O)(=O)NCc1ccc(F)cc1	.	i	.	.	.
COC(=O)[C@]12C[C@H](CC(=O)N3CCN(C(=O)C4CC4)CC3)C(=O)N(Cc3ccc(Cl)cc3Cl)C1=C[C@H](C1CCCC1)O[C@@H]2C	.	32µM*	.	.	.
CCOC(=O)c1[nH]cnc1C(=O)Nc1cccc(N)n1	9.2µM*	.	-1	-11	-4
Cc1ccc2cc(CN(CCN(C)C)C(=S)Nc3ccccc3)c(=O)[nH]c2c1C	9.2µM*	i	5	22	-1
COc1ccc(Nc2nc(C)nc3c2nnn3Cc2ccccc2)cc1OC	9.2µM*	i	2	-7	12
COC(=O)c1c(N(S(C)(=O)=O)S(C)(=O)=O)sc2c1CCN(c1ncc(C(F)(F)F)cc1Cl)C2	-4%	i	4	9	-7
CCN(C(=O)c1cc2c(s1)-c1ccccc1OC2)c1cccc(C(F)(F)F)c1	.	i	.	.	.
CC(=O)Nc1cc2nn(-c3ccccc3)nc2cc1Cl	?	i	3	5	4
CCOc1ccccc1NC(=O)CSc1nc2c(oc3ccccc32)c(=O)n1-c1ccc(F)cc1	.	i	.	.	.
C#CCOCCOCCOCCNc1nc(N2CCN(C(=O)CCCCCCCCCCNC(=O)Cn3cc(C[C@@H](C)O)nn3)CC2)nc(N2CCN(C(=O)CCCCCCCCCCNC(=O)[C@H](CCCCN)n3cc(C[C@@H](C)CC)nn3)CC2)n1	?	10µM*	1	8	6
CCc1c(CN2CCN(c3ccccc3F)CC2)csc1C	.	i	.	.	.
Cc1cccc(-n2c(C)cc(C(=O)C(=O)Nc3ccccc3F)c2C)c1C	.	i	.	.	.
O=C(Nc1ncccn1)c1ccc([N+](=O)[O-])o1	28%	i	6	-93*	-12
Cc1cc(C)c2nc(NC(=O)c3ccc4c(=O)n5c(nc4c3)CCCCC5)sc2c1	10µM*	i	1	-13	-5
Cc1ccc(C2=Nc3ccccc3N(CC(=O)Nc3ccccc3C)C(=O)C2)cc1C	.	i	.	.	.

Assay outcomes (PubChem)
